The results in this text go back to PubChem BioAssay (NCATS).

A number with no mark means an inactive call. Inconclusive results are not listed. The source made the active and inactive calls. Unless noted, calls follow the shape of the dose curve; as a rule, active = well fitted curve in the direction sought with a large enough effect; inconclusive = small, poorly fitted or top-dose-only effect, or another doubt; inactive = no such curve, though single readings can be large; an effect the other way counts as inactive or inconclusive.

In experiment [1] the target is Glucocorticoid receptor (Homo sapiens) (UniProt P04150). In words: GR-GFP Redistribution (AID 450;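 active = compounds whose dose series gives a full or clear partial fitted curve of increased nuclear translocation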; also: potency is read from the fitted curve at half-maximal effect). To be noted: U2OS GR-GFP nuclear translocation, laser cytometry, 2 h.
Experiment [2] has the same target. Description: GR-EFC Redistribution (AID 451; calls by dose curve; also: potency is read from the fitted curve at half-maximal effect). The conditions noted are these: CHO-K1 GR-EFC translocation, beta-gal luminescence, 2 h. Summed up: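 CHO-K1 cells expressing nuclear EA and GR-ED fragments of b-gal; compounds titrated up to 46 uM final, 2 h at 37 C. GR nuclear translocation read as complemented b-gal luminescence after 1 h RT detection.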
For experiment [3], the target named is Mitogen-activated protein kinase 10 (Mus musculus) (UniProt Q61831). In words: JNK3 AlphaScreen Assay (AID 530; active = well fitted curve in either direction with a large enough effect, not every such curve was filed as active;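 also: kinase came from lysate of stimulated human HepG2 cells; signal reports phosphorylation of biotinylated GST-cJun 1-79 at Ser73 with 10 µM ATP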). To be noted: JNK3 lysate, c-Jun phosphorylation; series mostly up to 57.1 µM. Summed up: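 Activity was read by AlphaScreen after JNK3-containing HepG2 lysate (cytokine pre-activated) phosphorylated biotinylated GST-cJun with 10 uM ATP at room temperature. Phospho-Ser73 cJun antibody with Protein-A acceptor beads provided detection.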

Experiment [4] can be described thus: qHTS for differential inhibitors of proliferation of Plasmodium falciparum line Dd2 (AID 1882). Also: nearly all actives have a fitted effect of over 65% in size. The conditions noted are these: Potency: Plasmodium falciparum Dd2 proliferation inhibition; series mostly up to 28.7 µM. Summed up: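 SYBR Green DNA fluorescence (ex 485, em 535 nm) after overnight lysis quantifies parasite growth; compound exposure lasted 72 h at 37 C on infected red cells at 2.5% hematocrit, 0.3% parasitemia (final). Artemisinin 0.29 uM and vehicle wells define normalization.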

A short description of experiment [5]: qHTS for differential inhibitors of proliferation of Plasmodium falciparum line W2 (AID 1883).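 Also: potency is read from the fitted curve at half-maximal effect; parasites grown with compound for 72 h before lysis and staining.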 To be noted: Potency: Plasmodium falciparum W2 proliferation inhibition; series mostly up to 28.7 µM.
Experiment [6] addresses ATP-dependent DNA helicase Q1 (Homo sapiens) (UniProt P46063). In words: qHTS Validation Assay for Inhibitors of RecQ-Like Dna Helicase 1 (RECQ1) (AID 2353). To be noted: recombinant RECQ1 helicase DNA unwinding assay; series mostly up to 25.6 µM. Summed up: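 RECQ1T1 50 nM; forked duplex (20 bp + 30-nt ss tails) 200 nM, ATP 2 mM final; pH 8.0, 2 mM MgCl2, 2.5 ug/ml poly(dI-dC); 15 min compound preincubation; discontinuous kinetic read over 2 h at RT.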

Experiment [7] in a line: Quantitative high throughput screen for delayed death inhibitors of the malarial parasite plastid, 96 hour incubation (AID 488745).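 Also: luciferase-expressing P. falciparum in erythrocytes at 2% hematocrit and 0.1% parasitemia; nearly all actives have a fitted effect of over 70% in size.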 The conditions noted are these: Plasmodium falciparum growth; series mostly up to 28.7 µM. Summed up: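 Readout is firefly luciferase luminescence from an integrated reporter in P. falciparum; lower signal marks inhibited growth. Cultures at 2% hematocrit and 0.1% parasitemia were treated with compound across two generations (96 h, 37 C, 5% CO2).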

Experiment [8] in a line: Quantitative high throughput screen for delayed death inhibitors of the malarial parasite plastid, 48 hour incubation (AID 488752). Also: nearly all actives have a fitted effect of over 65% in size. To be noted: Plasmodium falciparum growth; series mostly up to 28.7 µM. Summed up: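 First, compound was pinned into RPMI 1640 medium containing 0.5% Albumax. Next, reporter-parasite-infected erythrocytes were added to 2% hematocrit and 0.1% parasitemia. After 48 h at 37 C under 5% CO2, luciferase detection reagent was added and luminescence read.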

The target in experiment [9] is Galactokinase (Homo sapiens) (UniProt P51570). Description: qHTS Validation Assay for Inhibitors of Human Galactokinase (GALK) (AID 493189). The conditions noted are these: purified human GALK enzyme activity, qHTS 7-point titration; series mostly up to 57.5 µM. The essentials: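 Enzyme activity is inferred from ATP consumption: human GALK phosphorylates galactose (100 uM) using 35 uM ATP for 1 h at room temperature, and luciferase-based Kinase-Glo Plus reports unconsumed ATP.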

Experiment [10] is described as follows: Validation screen for small molecules that induce DNA re-replication in SW480 colon adenocarcinoma cells (AID 504364). The conditions noted are these: DNA re-replication phenotype (high-content imaging); series mostly up to 46.1 µM. The essentials: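 Image-based qHTS: compounds were incubated with SW480 cells for 48 hr, nuclei stained with Hoechst, and per-nucleus fluorescence intensity scanned to flag cells with excess DNA content.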

For experiment [11], the target named is Voltage-gated inwardly rectifying potassium channel KCNH2 (Homo sapiens) (UniProt Q12809). In words: qHTS Assay for Small Molecule Inhibitors of the Human hERG Channel Activity (AID 588834).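 Also: top concentration of the series differs between compounds; lower thallium flux fluorescence means stronger hERG block; nearly all actives have a fitted effect of over 50% in size.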 The conditions noted are these: U2OS BacMam hERG, FluxOR thallium flux fluorescence; series mostly up to 46.1 µM. Summed up: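 Homogeneous FluxOR thallium flux assay using hERG-expressing U2OS cells (BacMam). Compound treatment about 10 minutes preceded stimulation; reduced fluorescence taken as channel block.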

The test system of the next experiment is 7G8. Description: qHTS profiling for inhibitors of Plasmodium falciparum proliferation (AID 504749). Also: nearly all actives have a fitted effect of over 60% in size. Also: potency is read from the fitted curve at half-maximal effect. The conditions noted are these: P. falciparum in erythrocytes, SYBR Green DNA, 72 h; series mostly up to 28.7 µM. Summed up:
(§1)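 Each compound contacts P. falciparum-infected red blood cells for 72 h at 37 C; lysis buffer (Tris, EDTA, saponin, Triton X, SYBR Green I) is added and fluorescence measured next morning; values normalized to controls.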

A further experiment has as its system AS120. The experiment is described as above. To be noted: P. falciparum in erythrocytes, SYBR Green DNA, 72 h; series mostly up to 28.7 µM. The essentials: as §1
The subject of a further experiment is CP191. Described as above. The conditions noted are these: P. falciparum in erythrocytes, SYBR Green DNA, 72 h; series mostly up to 28.7 µM. Summed up: as §1
In a further experiment the test system is CP203. The experiment is described as above. To be noted: P. falciparum in erythrocytes, SYBR Green DNA, 72 h; series mostly up to 28.7 µM. The essentials: as §1
A further experiment deals with CP237. The description is as above. To be noted: P. falciparum in erythrocytes, SYBR Green DNA, 72 h; series mostly up to 28.7 µM. Summed up:
as §1

Another experiment deals with CP305. The description is as above. The conditions noted are these: P. falciparum in erythrocytes, SYBR Green DNA, 72 h; series mostly up to 28.7 µM. The essentials:
as §1

The subject of a further experiment is PC49. The experiment is described as above. The conditions noted are these: P. falciparum in erythrocytes, SYBR Green DNA, 72 h; series mostly up to 28.7 µM. Summed up:
as §1

The subject of a further experiment is TAB109. The description is as above. The conditions noted are these: P. falciparum in erythrocytes, SYBR Green DNA, 72 h; series mostly up to 28.7 µM. Summed up:
as §1

A further experiment deals with W2. Described as above. The conditions noted are these: P. falciparum in erythrocytes, SYBR Green DNA, 72 h; series mostly up to 28.7 µM. The essentials:
as §1

Sequence of Glucocorticoid receptor (Homo sapiens) (P04150 whole entry, looked up, the tested form may be a part): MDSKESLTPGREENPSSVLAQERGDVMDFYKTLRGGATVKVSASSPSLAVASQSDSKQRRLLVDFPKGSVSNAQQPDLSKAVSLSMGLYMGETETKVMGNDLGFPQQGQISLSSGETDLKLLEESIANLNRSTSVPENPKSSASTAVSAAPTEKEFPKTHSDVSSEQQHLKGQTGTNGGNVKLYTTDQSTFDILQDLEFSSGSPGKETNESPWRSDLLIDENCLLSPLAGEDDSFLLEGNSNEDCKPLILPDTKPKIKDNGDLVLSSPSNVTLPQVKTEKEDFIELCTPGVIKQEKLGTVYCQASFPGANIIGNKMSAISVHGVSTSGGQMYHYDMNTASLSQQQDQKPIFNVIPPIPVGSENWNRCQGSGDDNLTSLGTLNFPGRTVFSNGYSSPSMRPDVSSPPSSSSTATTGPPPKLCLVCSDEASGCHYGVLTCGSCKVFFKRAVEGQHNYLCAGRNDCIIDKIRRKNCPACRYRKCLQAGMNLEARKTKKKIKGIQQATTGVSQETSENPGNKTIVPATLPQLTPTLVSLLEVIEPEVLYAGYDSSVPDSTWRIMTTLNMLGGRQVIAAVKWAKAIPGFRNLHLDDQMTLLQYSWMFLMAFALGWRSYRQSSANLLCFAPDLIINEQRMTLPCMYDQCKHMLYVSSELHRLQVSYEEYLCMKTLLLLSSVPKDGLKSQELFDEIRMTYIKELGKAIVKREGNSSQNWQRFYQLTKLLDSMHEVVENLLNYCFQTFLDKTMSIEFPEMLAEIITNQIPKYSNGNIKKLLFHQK
Sequence of ATP-dependent DNA helicase Q1 (Homo sapiens) (P46063 whole entry, looked up): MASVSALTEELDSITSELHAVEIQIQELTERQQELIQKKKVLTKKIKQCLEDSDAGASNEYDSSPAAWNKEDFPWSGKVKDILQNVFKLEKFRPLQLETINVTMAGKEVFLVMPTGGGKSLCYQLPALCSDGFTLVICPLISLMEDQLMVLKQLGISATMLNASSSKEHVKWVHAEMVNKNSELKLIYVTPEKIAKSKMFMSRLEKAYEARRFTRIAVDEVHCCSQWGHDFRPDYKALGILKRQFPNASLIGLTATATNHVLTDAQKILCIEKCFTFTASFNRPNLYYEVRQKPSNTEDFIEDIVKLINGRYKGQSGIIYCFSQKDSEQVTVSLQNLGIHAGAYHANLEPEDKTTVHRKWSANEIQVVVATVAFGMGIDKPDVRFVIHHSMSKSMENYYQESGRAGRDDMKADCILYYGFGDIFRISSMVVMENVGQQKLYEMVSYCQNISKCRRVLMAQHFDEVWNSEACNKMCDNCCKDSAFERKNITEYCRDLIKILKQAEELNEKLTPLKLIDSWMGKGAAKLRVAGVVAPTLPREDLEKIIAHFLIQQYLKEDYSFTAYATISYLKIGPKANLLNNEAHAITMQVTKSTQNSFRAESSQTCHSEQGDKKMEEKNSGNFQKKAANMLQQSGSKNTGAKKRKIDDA
Sequence of Voltage-gated inwardly rectifying potassium channel KCNH2 (Homo sapiens) (Q12809 whole entry, looked up): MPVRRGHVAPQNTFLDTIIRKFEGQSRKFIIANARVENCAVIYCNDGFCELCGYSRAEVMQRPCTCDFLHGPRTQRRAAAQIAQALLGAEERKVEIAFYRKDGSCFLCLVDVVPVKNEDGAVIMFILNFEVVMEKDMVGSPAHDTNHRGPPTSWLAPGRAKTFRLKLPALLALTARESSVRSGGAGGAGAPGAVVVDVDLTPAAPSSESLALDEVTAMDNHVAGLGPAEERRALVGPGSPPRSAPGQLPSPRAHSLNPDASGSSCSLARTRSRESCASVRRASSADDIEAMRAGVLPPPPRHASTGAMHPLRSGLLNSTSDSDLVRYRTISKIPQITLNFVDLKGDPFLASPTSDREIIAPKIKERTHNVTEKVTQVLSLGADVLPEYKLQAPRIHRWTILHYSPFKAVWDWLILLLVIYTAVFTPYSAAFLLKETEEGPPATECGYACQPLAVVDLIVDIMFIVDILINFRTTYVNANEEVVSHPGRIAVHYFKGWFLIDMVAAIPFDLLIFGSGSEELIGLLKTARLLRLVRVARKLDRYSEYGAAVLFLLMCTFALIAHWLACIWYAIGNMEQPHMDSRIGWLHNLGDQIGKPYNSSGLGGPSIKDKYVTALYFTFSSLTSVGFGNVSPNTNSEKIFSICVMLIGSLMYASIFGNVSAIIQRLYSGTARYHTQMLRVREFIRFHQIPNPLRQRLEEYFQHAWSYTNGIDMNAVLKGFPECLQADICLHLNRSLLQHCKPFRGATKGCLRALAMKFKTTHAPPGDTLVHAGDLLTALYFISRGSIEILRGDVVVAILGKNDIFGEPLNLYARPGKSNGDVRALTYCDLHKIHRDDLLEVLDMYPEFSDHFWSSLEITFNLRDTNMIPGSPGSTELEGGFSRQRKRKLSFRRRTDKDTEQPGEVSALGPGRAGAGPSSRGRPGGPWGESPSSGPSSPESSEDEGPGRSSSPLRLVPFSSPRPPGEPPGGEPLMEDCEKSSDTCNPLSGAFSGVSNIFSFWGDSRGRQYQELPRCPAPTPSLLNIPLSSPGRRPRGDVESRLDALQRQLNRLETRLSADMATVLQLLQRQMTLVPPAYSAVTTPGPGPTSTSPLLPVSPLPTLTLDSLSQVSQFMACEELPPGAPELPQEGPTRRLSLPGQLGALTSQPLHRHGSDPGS
Sequence of Galactokinase (Homo sapiens) (P51570 whole entry, looked up): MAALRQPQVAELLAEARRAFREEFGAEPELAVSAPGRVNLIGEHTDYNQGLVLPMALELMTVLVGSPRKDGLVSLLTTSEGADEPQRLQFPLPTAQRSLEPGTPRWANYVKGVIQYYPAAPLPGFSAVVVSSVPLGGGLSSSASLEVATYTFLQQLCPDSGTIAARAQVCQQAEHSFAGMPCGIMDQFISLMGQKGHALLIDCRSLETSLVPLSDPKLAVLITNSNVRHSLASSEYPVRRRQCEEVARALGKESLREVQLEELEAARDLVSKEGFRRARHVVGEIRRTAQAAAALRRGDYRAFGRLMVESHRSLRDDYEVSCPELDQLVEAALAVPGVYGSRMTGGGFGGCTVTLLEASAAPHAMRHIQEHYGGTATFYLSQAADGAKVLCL

For `CN(CCOc1ccc(C[C@H](Nc2ccccc2C(=O)c2ccccc2)C(=O)O)cc1)c1ccccn1`, the Potency in experiment [1] is more than 46000 nM; in experiment [2], more than 46000 nM; in experiment [5], 8910 nM (active). The result in experiment [3], in experiment [9] and in experiment [10] was inactive. The Potency result in [4], in experiment [6], in [7], in [8] and in experiment [11] was “inactive” throughout.

In the case of `C[C@H]1CC2[C@@H]3CCC4=CC(=O)C=C[C@]4(C)[C@@]3(F)[C@@H](O)C[C@]2(C)[C@@]1(O)C(=O)CO` (stereo not given in full), the Potency entry in experiment [4], in experiment [6], in experiment [7], in [8] and in [11] was “inactive” in each case. In experiment [5], the Potency is 10000 nM (active). Further, the result in experiment [9] and in experiment [10] was inactive.

As to `C[C@@]12C(=O)OC(=O)[C@]1(C)[C@H]1CC[C@@H]2O1`, the Potency in experiment [1] is 2630 nM (active); in experiment [2], more than 20600 nM; with 7G8 it was 2820 nM (active); in the experiment on AS120, 3550 nM (active); in the experiment with CP191 it was 1580 nM (active); with CP203, 2560 nM (active). The Potency with CP237 is 1260 nM (active); in the experiment with CP305, 2870 nM (active); in the experiment on PC49, 2240 nM (active); in the experiment on TAB109, 2820 nM (active); in the experiment with W2, 2280 nM (active). The outcome in experiment [3] was inactive.

Regarding `CC(/C=C1\SC(=S)N(CC(=O)O)C1=O)=C\c1ccccc1`, the Potency entry in the experiment on 7G8, in the experiment with AS120, in the experiment with CP191, with CP203, with CP237 and in the experiment with CP305 was “inactive” throughout. Also, the Potency entry in the experiment on PC49, in the experiment on TAB109 and in the experiment on W2 was “inactive” throughout.
